In assay [1] the target is Sphingosine kinase 1 (Homo sapiens) (UniProt Q9NYA1). The note with it: at 1 µM.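 Also: mean SPHK1 inhibition value reported from the GSK PKIS kinase panel screen.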
The target in assay [2] is T1, Sphingosine kinase 2 (Homo sapiens) (UniProt Q9NRA0).
T1 sequence (whole entry): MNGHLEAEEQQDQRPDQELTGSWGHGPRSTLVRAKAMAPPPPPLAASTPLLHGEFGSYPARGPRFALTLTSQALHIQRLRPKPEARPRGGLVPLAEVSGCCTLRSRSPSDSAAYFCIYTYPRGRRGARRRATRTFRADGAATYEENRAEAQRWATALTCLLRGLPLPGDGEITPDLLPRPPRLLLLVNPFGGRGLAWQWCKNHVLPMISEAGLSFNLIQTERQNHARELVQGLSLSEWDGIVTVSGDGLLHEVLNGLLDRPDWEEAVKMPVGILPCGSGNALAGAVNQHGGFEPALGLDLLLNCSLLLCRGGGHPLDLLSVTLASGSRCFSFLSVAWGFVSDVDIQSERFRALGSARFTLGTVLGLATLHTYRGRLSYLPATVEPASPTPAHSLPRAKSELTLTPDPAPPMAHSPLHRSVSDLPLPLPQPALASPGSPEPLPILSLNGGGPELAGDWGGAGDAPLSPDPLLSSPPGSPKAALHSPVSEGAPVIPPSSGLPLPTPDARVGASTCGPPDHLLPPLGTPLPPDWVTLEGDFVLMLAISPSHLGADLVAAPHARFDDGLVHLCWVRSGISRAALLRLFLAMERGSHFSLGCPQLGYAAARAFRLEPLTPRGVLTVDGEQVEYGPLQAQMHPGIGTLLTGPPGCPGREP
The note with it: at 0.1 µM.

Assay [3] addresses T1, Sphingosine kinase 2 (Homo sapiens). The note with it: at 1 µM.
Assay [4] deals with Casein kinase II subunit alpha (Homo sapiens) (UniProt P68400). The note with it: at 0.1 µM.
The target is the same in assay [5]. The note with it: at 1 µM.
Assay [6] has as its target T2, Inhibitor of nuclear factor kappa-B kinase subunit alpha (Homo sapiens) (UniProt O15111).
T2 sequence (whole entry): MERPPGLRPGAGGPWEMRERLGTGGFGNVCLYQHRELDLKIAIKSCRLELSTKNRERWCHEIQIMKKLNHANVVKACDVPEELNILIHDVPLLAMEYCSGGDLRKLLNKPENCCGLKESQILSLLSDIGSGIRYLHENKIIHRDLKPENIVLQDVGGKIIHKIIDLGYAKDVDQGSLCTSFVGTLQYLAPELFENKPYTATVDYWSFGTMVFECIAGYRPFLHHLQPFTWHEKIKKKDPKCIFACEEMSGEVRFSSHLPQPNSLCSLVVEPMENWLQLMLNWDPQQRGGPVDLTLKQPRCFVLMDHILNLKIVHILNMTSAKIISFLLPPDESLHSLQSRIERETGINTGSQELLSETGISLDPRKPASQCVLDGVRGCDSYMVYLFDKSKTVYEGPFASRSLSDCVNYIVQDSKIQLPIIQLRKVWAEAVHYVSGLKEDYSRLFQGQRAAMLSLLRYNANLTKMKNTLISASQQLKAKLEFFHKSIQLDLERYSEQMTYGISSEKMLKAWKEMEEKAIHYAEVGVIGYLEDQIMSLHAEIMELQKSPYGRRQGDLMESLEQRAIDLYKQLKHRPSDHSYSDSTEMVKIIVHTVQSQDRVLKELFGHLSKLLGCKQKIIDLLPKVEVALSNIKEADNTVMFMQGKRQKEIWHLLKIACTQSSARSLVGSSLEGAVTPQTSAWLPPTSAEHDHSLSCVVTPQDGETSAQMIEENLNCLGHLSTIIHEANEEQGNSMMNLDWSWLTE
The note with it: at 0.1 µM.

Assay [7] addresses T2, Inhibitor of nuclear factor kappa-B kinase subunit alpha (Homo sapiens). The note with it: at 1 µM.
The target in assay [8] is T3, Inhibitor of nuclear factor kappa-B kinase subunit beta (Homo sapiens) (UniProt O14920).
T3 sequence (whole entry): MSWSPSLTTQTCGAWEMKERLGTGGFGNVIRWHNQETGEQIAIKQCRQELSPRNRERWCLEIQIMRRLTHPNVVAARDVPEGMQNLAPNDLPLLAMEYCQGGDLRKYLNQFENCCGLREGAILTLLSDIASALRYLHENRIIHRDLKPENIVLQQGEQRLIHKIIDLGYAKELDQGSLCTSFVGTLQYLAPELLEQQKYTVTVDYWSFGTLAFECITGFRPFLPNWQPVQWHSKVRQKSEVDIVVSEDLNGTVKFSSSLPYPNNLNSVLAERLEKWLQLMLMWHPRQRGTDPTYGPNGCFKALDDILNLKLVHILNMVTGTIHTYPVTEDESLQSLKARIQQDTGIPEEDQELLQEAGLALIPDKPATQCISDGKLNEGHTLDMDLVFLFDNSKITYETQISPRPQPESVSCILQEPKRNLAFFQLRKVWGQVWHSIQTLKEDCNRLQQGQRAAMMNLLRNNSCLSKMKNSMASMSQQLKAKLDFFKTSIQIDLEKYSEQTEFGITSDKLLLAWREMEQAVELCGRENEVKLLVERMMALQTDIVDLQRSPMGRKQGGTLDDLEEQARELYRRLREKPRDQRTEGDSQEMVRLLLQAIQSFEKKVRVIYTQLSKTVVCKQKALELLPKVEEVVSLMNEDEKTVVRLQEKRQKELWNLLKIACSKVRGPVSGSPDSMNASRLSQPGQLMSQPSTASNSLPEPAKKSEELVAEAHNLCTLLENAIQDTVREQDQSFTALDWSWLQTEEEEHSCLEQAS
The note with it: at 0.1 µM.

Assay [9] concerns the target T3, Inhibitor of nuclear factor kappa-B kinase subunit beta (Homo sapiens). The note with it: at 1 µM.
Assay [10] has as its target T4, Inhibitor of nuclear factor kappa-B kinase subunit epsilon (Homo sapiens) (UniProt Q14164).
T4 sequence (whole entry): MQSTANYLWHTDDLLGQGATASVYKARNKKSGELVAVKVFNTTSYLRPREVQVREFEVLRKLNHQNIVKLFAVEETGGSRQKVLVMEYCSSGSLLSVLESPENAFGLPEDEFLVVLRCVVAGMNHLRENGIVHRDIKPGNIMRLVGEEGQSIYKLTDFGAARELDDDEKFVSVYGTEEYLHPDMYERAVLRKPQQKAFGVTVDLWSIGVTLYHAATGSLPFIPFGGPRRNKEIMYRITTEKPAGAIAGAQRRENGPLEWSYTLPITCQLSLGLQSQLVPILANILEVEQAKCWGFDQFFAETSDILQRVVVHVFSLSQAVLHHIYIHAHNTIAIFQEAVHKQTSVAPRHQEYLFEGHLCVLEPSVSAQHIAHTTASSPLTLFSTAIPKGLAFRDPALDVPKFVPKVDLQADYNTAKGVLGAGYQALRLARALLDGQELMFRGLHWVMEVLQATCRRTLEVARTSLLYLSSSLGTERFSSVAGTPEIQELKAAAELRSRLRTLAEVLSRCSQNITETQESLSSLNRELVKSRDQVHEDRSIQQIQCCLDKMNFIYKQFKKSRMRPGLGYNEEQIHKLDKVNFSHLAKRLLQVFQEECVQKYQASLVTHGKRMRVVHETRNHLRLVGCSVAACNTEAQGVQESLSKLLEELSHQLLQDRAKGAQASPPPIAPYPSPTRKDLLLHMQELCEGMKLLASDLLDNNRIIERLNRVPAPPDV
The note with it: at 0.1 µM.

For assay [11], the target named is T4, Inhibitor of nuclear factor kappa-B kinase subunit epsilon (Homo sapiens). The note with it: at 1 µM.
Assay [12] has as its target T5, Serine/threonine-protein kinase Nek1 (Homo sapiens) (UniProt Q96PY6).
T5 sequence (whole entry): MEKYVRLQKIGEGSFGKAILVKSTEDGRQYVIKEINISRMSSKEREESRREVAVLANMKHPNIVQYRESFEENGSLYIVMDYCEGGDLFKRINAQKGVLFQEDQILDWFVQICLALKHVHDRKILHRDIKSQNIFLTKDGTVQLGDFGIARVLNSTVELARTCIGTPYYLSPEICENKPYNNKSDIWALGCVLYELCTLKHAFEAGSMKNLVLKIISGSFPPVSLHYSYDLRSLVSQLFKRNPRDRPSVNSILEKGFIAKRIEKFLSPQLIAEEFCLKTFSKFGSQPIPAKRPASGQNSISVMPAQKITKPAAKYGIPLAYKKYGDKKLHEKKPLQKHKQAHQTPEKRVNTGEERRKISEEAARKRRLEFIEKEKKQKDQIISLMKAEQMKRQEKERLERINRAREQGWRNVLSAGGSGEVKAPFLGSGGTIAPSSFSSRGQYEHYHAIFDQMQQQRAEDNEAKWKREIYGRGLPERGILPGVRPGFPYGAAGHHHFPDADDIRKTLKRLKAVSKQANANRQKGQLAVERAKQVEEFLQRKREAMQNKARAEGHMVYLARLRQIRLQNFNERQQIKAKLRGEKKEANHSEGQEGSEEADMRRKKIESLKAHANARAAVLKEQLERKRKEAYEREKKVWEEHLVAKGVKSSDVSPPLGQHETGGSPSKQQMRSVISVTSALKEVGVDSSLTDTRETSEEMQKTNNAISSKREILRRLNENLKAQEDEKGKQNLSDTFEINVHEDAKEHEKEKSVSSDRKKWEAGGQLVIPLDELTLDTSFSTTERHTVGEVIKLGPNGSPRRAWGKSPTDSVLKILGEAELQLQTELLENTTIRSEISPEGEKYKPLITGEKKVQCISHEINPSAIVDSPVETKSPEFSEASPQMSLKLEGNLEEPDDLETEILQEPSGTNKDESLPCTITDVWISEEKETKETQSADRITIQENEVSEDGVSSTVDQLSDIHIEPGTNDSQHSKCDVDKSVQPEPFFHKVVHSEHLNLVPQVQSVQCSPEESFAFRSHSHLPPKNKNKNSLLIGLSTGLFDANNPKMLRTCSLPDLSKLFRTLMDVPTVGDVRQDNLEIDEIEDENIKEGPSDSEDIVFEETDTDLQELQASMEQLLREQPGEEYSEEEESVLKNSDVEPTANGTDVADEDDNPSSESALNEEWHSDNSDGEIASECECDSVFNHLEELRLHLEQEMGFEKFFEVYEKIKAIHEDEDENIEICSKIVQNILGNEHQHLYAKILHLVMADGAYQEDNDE
The note with it: at 0.1 µM.

The target of assay [13] is T5, Serine/threonine-protein kinase Nek1 (Homo sapiens). The note with it: at 1 µM.
For assay [14], the target named is T6, Serine/threonine-protein kinase Nek2 (Homo sapiens) (UniProt P51955).
T6 sequence (whole entry): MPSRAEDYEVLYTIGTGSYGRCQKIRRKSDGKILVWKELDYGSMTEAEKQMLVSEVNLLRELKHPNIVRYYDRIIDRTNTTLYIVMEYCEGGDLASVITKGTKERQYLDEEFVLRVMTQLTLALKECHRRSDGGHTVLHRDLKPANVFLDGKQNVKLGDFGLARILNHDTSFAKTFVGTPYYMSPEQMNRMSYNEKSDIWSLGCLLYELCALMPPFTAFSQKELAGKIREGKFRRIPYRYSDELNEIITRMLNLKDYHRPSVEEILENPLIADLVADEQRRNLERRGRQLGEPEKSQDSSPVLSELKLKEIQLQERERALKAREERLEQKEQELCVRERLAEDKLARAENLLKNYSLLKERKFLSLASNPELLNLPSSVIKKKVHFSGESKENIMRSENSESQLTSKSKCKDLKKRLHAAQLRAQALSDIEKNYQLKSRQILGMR
The note with it: at 0.1 µM.

For assay [15], the target named is T6, Serine/threonine-protein kinase Nek2 (Homo sapiens). The note with it: at 1 µM.
In assay [16] the target is Serine/threonine-protein kinase Nek6 (Homo sapiens) (UniProt Q9HC98). The note with it: at 0.1 µM.
Assay [17] has the same target. The note with it: at 1 µM.
Assay [18] concerns the target Serine/threonine-protein kinase Nek7 (Homo sapiens) (UniProt Q8TDX7). The note with it: at 0.1 µM.
Assay [19] shares this target. The note with it: at 1 µM.
In assay [20] the target is T7, Serine/threonine-protein kinase Nek9 (Homo sapiens) (UniProt Q8TD19).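 Also: reported value is the mean percent inhibition of NEK9.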
T7 sequence (whole entry): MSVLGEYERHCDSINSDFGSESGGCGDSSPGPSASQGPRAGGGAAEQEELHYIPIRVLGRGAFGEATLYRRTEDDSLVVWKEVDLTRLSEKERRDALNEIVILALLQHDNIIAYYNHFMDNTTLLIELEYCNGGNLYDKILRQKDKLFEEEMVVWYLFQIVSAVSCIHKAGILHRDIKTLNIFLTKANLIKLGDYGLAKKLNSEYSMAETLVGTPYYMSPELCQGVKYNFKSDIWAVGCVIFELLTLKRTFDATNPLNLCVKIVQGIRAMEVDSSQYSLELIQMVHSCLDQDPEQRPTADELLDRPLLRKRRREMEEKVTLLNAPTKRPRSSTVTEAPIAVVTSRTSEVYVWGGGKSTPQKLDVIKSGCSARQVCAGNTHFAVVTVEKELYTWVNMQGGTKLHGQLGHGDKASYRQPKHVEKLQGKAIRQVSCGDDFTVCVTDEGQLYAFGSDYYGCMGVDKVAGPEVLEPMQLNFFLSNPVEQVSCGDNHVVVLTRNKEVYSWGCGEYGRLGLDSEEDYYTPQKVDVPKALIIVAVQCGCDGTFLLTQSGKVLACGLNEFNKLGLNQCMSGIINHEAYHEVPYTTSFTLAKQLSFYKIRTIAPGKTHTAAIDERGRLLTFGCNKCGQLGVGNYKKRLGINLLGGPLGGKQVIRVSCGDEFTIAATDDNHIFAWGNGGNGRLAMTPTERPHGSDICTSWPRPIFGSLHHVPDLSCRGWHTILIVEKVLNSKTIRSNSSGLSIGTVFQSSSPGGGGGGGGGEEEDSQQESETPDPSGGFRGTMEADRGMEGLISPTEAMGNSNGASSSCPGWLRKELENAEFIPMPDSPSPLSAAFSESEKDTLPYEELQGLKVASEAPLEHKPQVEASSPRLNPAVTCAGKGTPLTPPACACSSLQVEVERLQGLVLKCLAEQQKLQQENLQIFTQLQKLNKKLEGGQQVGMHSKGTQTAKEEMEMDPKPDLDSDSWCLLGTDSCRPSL
The note with it: at 0.1 µM.

Chain of Serine/threonine-protein kinase Nek7 (Homo sapiens) (Q8TDX7 whole entry, looked up): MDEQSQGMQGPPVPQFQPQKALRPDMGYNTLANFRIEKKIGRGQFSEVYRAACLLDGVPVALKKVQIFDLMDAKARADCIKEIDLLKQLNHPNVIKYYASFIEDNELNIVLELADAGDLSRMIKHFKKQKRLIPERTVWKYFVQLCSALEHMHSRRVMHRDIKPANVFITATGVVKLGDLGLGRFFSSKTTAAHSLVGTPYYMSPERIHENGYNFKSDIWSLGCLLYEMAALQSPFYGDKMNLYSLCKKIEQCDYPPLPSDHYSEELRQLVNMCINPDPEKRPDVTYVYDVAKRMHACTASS
Chain of Casein kinase II subunit alpha (Homo sapiens) (P68400 whole entry, looked up): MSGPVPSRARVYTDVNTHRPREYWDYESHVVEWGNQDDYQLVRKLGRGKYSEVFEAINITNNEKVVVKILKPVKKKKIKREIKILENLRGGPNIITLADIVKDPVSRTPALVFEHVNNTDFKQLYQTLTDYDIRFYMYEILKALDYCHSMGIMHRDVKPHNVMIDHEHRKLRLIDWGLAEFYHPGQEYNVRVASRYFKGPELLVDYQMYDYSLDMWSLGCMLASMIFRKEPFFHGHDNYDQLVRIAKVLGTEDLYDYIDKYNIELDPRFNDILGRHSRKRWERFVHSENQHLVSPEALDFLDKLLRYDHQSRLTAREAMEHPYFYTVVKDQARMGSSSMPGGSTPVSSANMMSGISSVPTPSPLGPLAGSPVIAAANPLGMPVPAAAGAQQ
Chain of Serine/threonine-protein kinase Nek6 (Homo sapiens) (Q9HC98 whole entry): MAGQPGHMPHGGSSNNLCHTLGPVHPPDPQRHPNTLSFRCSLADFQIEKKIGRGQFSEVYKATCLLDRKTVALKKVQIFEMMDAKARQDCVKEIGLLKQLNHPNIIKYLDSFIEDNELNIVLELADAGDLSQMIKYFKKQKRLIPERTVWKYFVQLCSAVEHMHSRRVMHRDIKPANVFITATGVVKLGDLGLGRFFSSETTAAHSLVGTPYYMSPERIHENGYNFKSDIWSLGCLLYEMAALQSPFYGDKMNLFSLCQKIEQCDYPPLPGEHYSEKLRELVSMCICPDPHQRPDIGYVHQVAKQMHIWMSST
Chain of Sphingosine kinase 1 (Homo sapiens) (Q9NYA1 whole entry): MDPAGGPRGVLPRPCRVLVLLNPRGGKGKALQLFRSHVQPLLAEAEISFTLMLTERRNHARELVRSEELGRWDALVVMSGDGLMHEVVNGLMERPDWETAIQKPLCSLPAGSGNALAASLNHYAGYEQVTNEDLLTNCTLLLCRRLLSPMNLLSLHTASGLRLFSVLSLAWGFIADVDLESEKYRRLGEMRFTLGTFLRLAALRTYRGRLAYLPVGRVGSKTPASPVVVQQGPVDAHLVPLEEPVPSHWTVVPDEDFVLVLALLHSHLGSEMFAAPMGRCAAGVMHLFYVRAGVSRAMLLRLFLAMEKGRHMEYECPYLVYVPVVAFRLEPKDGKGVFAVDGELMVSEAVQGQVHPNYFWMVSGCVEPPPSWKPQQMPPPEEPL

As to `c1cc(-c2cnn3nc(N4CCOCC4)ccc23)nc(NC2CC2)n1`, the inhibition in assay [1] came to 0.41%; in assay [2], 0%; in [3], 1.66%; in assay [4], 1.46%; in assay [5], 7.14%; in [6] it was 6.71%. Also, the inhibition worked out at 15.7% in assay [7]; 3.81% in [8]; 5.82% in [9]; 2.67% in [10]; 5.49% in assay [11]; 3.14% in assay [12]. Moreover, the inhibition came to 6.78% in [13]; 4.47% in assay [14]; 4.05% in [15]; 0.95% in assay [16]; 0.56% in [17]; 3.89% in assay [18]. Further, the inhibition in assay [19] was 4.77%; in [20] it was -1.68%.

The record behind these values is ChEMBL document CHEMBL1961873, “Compounds: GSK PKIS; Assays: Nanosyn kinase panel” (2012).
